Pf Dd2 inh: inhibitors of Plasmodium falciparum Dd2 growth; P. falciparum Dd2 growth, SYBR Green, 72 h; hits give low values; activity change, % at 10 µM; 94,000 tested, 2.3% active; in the data active means activity change below about -80%
C diff growth: C. difficile growth inhibition; growth activity, negative = inhibition, % at 16 µg/mL (by protocol); AID 1259249; Clostridium difficile clinical isolate growth, OD600, 24 h; hits give low values; 86,000 tested, 0.25% active;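 active means mean growth activity at or below -80% and every replicate also at or below -80%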;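 further: 0% = DMSO wells and -100% = levofloxacin 16 µg/mL wells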
T cruzi growth: blocks T. cruzi growth in NIH3T3 culture | T. cruzi beta-gal in NIH3T3, GalScreen luminescence, 90 h | inhibition, % at 8.34 µM | 77,000 tested, 5.9% active | AID 624255;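 active means mean inhibition above about 93%, with at least 55% of replicates each passing it, limit read from the data, passing the limit was not always enough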
The depositor's hits bear a star; ? = inconclusive; · = no result given; ! = a repeat was not active. Most compounds without a hit are left out; they make up all but 6.8% or so of the library.

SMILES | Pf Dd2 inh | C diff growth | T cruzi growth
CCCNC(=O)N1CCC2(CC1)CN(Cc1ccc(F)cc1)[C@@H](CO)c1[nH]c3cc(OC)ccc3c12 | -88.1* | 2.8 | ·
C/C=C/c1ccc([C@H]2[C@@H](CO)N(C(=O)CC)[C@H]2CNC(=O)CC)cc1 | -2.9 | -0.3 | 88.9
CO[C@@H]1CN(C)C(=O)c2ccc(NC(=O)C3CCC3)cc2OC[C@@H](C)N(CC2CCCCC2)C[C@H]1C | -82.6* | -9.3 | ·
C[C@H](CO)N1C[C@H](C)[C@H](CN(C)Cc2ccc(C(=O)O)cc2)Oc2c(NC(=O)c3nc4ccccc4s3)cccc2C1=O | -17.5 | 1.6 | 28.7
CC(C)C#Cc1ccc([C@@H]2[C@@H](CO)N3CCCCN(C(=O)c4ccc5c(c4)OCO5)C[C@@H]23)cc1 | -5.9 | -4.4 | 84.2
C[C@H]1CN([C@@H](C)CO)S(=O)(=O)c2ccc(-c3ccncc3)cc2O[C@H]1CN(C)C(=O)Nc1ccc(F)cc1 | -25.4 | 0.8 | 92.0
CCCNC(=O)N1CCC2(CC1)CN(C(C)=O)[C@H](CO)c1[nH]c3cc(OC)ccc3c12 | 19.7 | 0.5 | ·
COc1ccc(CN(C)C[C@@H]2OCCCC[C@H](C)Oc3ccc(NC(=O)Nc4ccc(C(F)(F)F)cc4)cc3C(=O)N([C@@H](C)CO)C[C@@H]2C)cc1 | -86.8* | -15.3 | 96.4
CC=Cc1ccc2n(c1=O)C[C@@H]1[C@@H](CO)[C@H](C(=O)NCCC)N(CC3CC3)[C@H]21 (mixture of isomers) | 5.5 | 2.6 | 73.9
COc1ccc(NC(=O)Nc2ccc3c(c2)C(=O)N([C@@H](C)CO)C[C@@H](C)[C@@H](CN(C)Cc2ccc(C(F)(F)F)cc2)OCCCC[C@@H](C)O3)cc1 | -83.0* | -0.6 | 78.2
COc1ccc(NC(=O)Nc2ccc3c(c2)C(=O)N([C@@H](C)CO)C[C@H](C)[C@@H](CN(C)S(=O)(=O)c2ccc(F)cc2)OCCCC[C@@H](C)O3)cc1 | ? | -0.7 | 74.4
C/C=C/c1ccc([C@H]2[C@@H](CO)N(CC3CC3)C23CN(C(=O)COC)C3)cc1 | -5.4 | -3.2 | ·
Cc1ccc(-c2ccc([C@H]3[C@@H](CO)N4C(=O)CN(C(=O)Nc5cccc(F)c5)C[C@H]34)cc2)cc1 | -83.6* | 13.7 | ·
CN(C)C(=O)c1ccc(-c2ccc([C@@H]3[C@H]4CN(C(=O)C5CC5)CCCCN4[C@H]3CO)cc2)cc1 | -35.1 | 3.3 | 26.4
CCCNC(=O)N1[C@H](C#N)[C@H](c2ccc(C#Cc3cccc(F)c3)cc2)[C@H]1CO | -85.0* | -2.8 | 93.8
CO[C@H]1CN(C)C(=O)c2ccc(NS(=O)(=O)CC(F)(F)F)cc2OC[C@@H](C)N(Cc2nccs2)C[C@H]1C | -87.6* | · | 25.5
COc1cccc(C#Cc2ccc3c(c2)O[C@H](CN(C)C(=O)c2ccccn2)[C@H](C)CN([C@@H](C)CO)S3(=O)=O)c1 | -70.9 | 2.0 | 115.8*
c1cncc(-c2ccc(C3[C@@H]4CN(Cc5nccs5)C[C@H]3N4)cc2)c1 (stereo partly specified) | -87.6*! | -1.8 | ·
C[C@H](O)C#Cc1ccc([C@H]2[C@H](CO)N3CCCCN(S(=O)(=O)Cc4ccccc4)C[C@@H]23)cc1 | -22.6 | 2.5 | 58.2
COCC#Cc1cnc2c(c1)C(=O)N([C@H](C)CO)C[C@@H](C)[C@@H](CN(C)Cc1ccc(-c3ccccc3)cc1)O2 | -37.8 | 3.2 | 84.2
CS(=O)(=O)Nc1ccc2c(c1)[C@@H]1C[C@@H](CC(=O)N3CCc4ccccc4C3)O[C@@H](CO)[C@@H]1O2 | -3.0 | -5.6 | ·
C[C@@H]1CCCCO[C@H](CN(C)C(=O)Nc2ccccc2)[C@@H](C)CN([C@H](C)CO)C(=O)c2cc(NS(=O)(=O)c3ccccc3)ccc2O1 | -13.7 | · | ·
CC(C)(C)[S@@](=O)N1Cc2cc(C(=O)NCc3ccccc3F)nc(-c3cccc(-c4cccnc4)c3)c2[C@H]1CCO | -71.8 | · | 72.2
Cc1ccccc1-c1ccc([C@@H]2[C@@H](CO)N3C(=O)CN(C(=O)Cc4ccccn4)C[C@H]23)cc1 | -23.2 | 37.4 | ·
Fc1ccccc1-c1ccc(C2[C@@H]3CN(Cc4ccccc4)C[C@H]2N3)cc1 (stereo partly specified) | -32.2 | -98.3* | ·
SMILES | Pf Dd2 inh | C diff growth | T cruzi growth
C[C@@H]1CCCCO[C@H](CN(C)S(=O)(=O)c2cccs2)[C@H](C)CN([C@@H](C)CO)C(=O)c2cc(NS(=O)(=O)c3ccccc3)ccc2O1 | -53.8 | -5.0 | 89.0
CO[C@H]1CN(C)C(=O)c2cc(NC(=O)Nc3cccc(F)c3)ccc2OC[C@@H](C)N(C(=O)C2CC2)C[C@H]1C | -4.7 | -12.4 | -7.1
c1ccc(CN2C[C@@H]3N[C@H](C2)C3c2ccc(-c3ccncc3)cc2)cc1 (stereo partly specified) | -83.7* | -4.6 | ·
C[C@H](CO)N1C[C@H](C)[C@@H](CN(C)Cc2ccc(Cl)c(Cl)c2)Oc2c(NC(=O)Nc3ccc(F)cc3)cccc2C1=O | -13.6 | · | 4.4
COc1ccc(NC(=O)N2CCCCN3[C@H](CO)[C@H](c4ccc(C#CCC(C)C)cc4)[C@H]3C2)cc1 | -55.0 | 33.2 | 60.3
CN1CCN(C(=O)C[C@H]2CC[C@@H](NC(=O)Cc3ccccn3)[C@@H](CO)O2)CC1 | 9.4 | · | 21.0
O=C(NC1CCCCC1)N[C@H]1CC[C@H](CC(=O)N2CCOCC2)O[C@@H]1CO | 7.1 | 0.0 | ·
CCC(=O)N1C[C@H](C)[C@H](OC)CN(C)C(=O)c2ccc(NC(=O)c3ccccc3)cc2OC[C@H]1C | -40.7 | · | 52.8
COc1ccc(S(=O)(=O)N(C)C[C@H]2OCCCC[C@H](C)Oc3ccc(NS(=O)(=O)c4ccc(Cl)cc4)cc3C(=O)N([C@@H](C)CO)C[C@H]2C)cc1 | -88.0* | 0.6 | ·
Fc1ccccc1-c1ccc(C2[C@@H]3CN(Cc4ccccn4)C[C@H]2N3)cc1 (stereo partly specified) | -3.6 | -13.0 | ·
CCCC#Cc1ccc([C@@H]2[C@H](CO)N3CCCCN(Cc4cncnc4)C[C@@H]23)cc1 | -26.9 | -2.4 | 42.2
COc1ccc2c3c([nH]c2c1)[C@H](CO)N(C(=O)C1CCCC1)CC31CN(C)C1 | -28.9 | -6.3 | ·
C[C@H](O)C#Cc1ccc([C@H]2[C@H]3CN(C(=O)c4ccc(F)cc4)CCCCN3[C@H]2CO)cc1 | 5.1 | -3.4 | 27.0
CCCc1cn(CC[C@H]2CC[C@H](NC(=O)C3CC3)[C@H](CO)O2)nn1 | 0.9 | 2.3 | ·
CCCC(=O)N1CCC2(CC1)CN(Cc1ccc(Cl)cc1)[C@H](CO)c1[nH]c3cc(OC)ccc3c12 | -84.9* | 15.7 | ·
O=C(Nc1ccccc1F)N1CCCCN2[C@@H](CO)[C@@H](c3ccc(-c4cccnc4)cc3)[C@@H]2C1 | -23.5 | -10.2 | 77.8

Screens: PubChem, Broad Institute
